Measured values reported in the supplement of paper PMC12669032.

What was measured:
Experiment in all cases: growth AUC relative to DMSO control (median of replicates) (fraction); higher = more growth (less inhibition), active = hit call of the paper
Settings in all cases: 20 µM; 24 h;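 active = AUC reduced over 20% with Padj below 0.05 in at least 2 of 3 replicates; inactive = otherwise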
[1] = system: Akkermansia muciniphila
In short: (§1)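 Three biological replicates, each grown on a separate day, were combined as a median for every value. In each, a gut bacterial monoculture in mGAM started at OD600 0.05 and grew anaerobically at 37 °C with 20 µM compound (1% DMSO), with OD600 read hourly over 24 h. Area under the growth curve was normalised against the plate median of solvent-only wells, or against row and column medians on the industrial chemical plate, after the minimum OD was set to 0.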

[2] = system: Bacteroides caccae
In short: as §1

[3] = system: Bacteroides clarus
In short: as §1

[4] = system: Bacteroides dorei
In short: as §1

[5] = system: Bacteroides stercoris
In short: as §1

[6] = system: Bacteroides thetaiotaomicron
In short: as §1

[7] = system: Bacteroides uniformis
In short: as §1

[8] = system: Bifidobacterium longum subsp. longum
In short: as §1

[9] = system: Clostridium difficile
In short: as §1

[10] = system: Collinsella aerofaciens
In short: as §1

Measured: growth AUC

NC(=O)c1c(Cl)cccc1Cl
inactive: [1] 0.966 | [2] 0.94 | [3] 1 | [4] 1.01 | [5] 1.06 | [6] 0.998 | [7] 0.978 | [8] 1 | [9] 0.98 | [10] 0.974

CC(C)C1C2CCC1c1c(NC(=O)c3cn(C)nc3C(F)F)cccc12 (stereo not given)
inactive: [1] 0.967 | [2] 0.88 | [3] 0.85 | [4] 0.965 | [5] 0.902 | [6] 0.906 | [7] 0.912 | [8] 0.912 | [9] 0.962 | [10] 0.969

CCC(C)c1cc([N+](=O)[O-])cc([N+](=O)[O-])c1OC(=O)OC(C)C (stereo not given)
active: [5] 0.294
inactive: [1] 1.05 | [2] 0.909 | [3] 0.81 | [4] 0.892 | [6] 0.875 | [7] 0.881 | [8] 0.959 | [9] 0.945 | [10] 0.915

c1ccc2c(c1)ccc1ccccc12
inactive: [1] 1.02 | [2] 0.983 | [3] 1.01 | [4] 0.996 | [5] 0.999 | [6] 1.01 | [7] 1 | [8] 1.01 | [9] 1 | [10] 1.02

Cc1cccc(C)c1N(CC(=O)O)C(=O)CS(=O)(=O)[O-].[Na+]
inactive: [1] 0.891 | [2] 1.01 | [3] 0.939 | [4] 0.998 | [5] 0.888 | [6] 1.01 | [7] 1 | [8] 0.938 | [9] 1.05 | [10] 0.973

CC(C)(C)[C@@H](O)[C@@H](Cc1ccc(Cl)cc1)n1cncn1 (mixture of isomers)
inactive: [1] 1.1 | [2] 0.942 | [3] 0.98 | [4] 0.909 | [5] 0.933 | [6] 0.993 | [7] 0.966 | [8] 1.09 | [9] 0.938 | [10] 0.967

COC(=O)CC(NC(=O)[C@@H](NC(=O)OC(C)C)C(C)C)c1ccc(Cl)cc1 (stereo not given in full)
inactive: [1] 1.08 | [2] 0.934 | [3] 0.991 | [4] 1.02 | [5] 1.34 | [6] 0.981 | [7] 0.934 | [8] 1.01 | [9] 1.01 | [10] 0.963

O=C(Nc1ccc(F)cc1-c1ccc(Cl)c(Cl)c1)c1cn[nH]c1C(F)F
inactive: [1] 1.02 | [2] 0.865 | [4] 0.968 | [8] 0.952 | [9] 0.971 | [10] 1.01
active: [3] 0.724 | [5] 0.349 | [6] 0.635 | [7] 0.689

CCCNCCOc1c(Cl)cc(Cl)cc1Cl
inactive: [1] 0.946 | [2] 0.972 | [3] 0.979 | [4] 0.985 | [5] 0.898 | [6] 0.979 | [7] 1 | [8] 0.918 | [9] 0.973 | [10] 0.98

C#CCOC(=O)[C@@H](C)Oc1ccc(Oc2ncc(Cl)cc2F)cc1
inactive: [1] 0.914 | [2] 0.998 | [3] 0.985 | [4] 1.02 | [5] 1.05 | [6] 0.975 | [7] 0.942 | [8] 1.04 | [9] 0.99 | [10] 0.964

CC(C)(SC(=O)N1CCCCC1)c1ccccc1
inactive: [1] 0.978 | [2] 0.973 | [3] 0.982 | [4] 1.01 | [5] 0.945 | [6] 0.927 | [7] 0.965 | [8] 1.01 | [9] 0.99 | [10] 1

CC(C)C(O)(c1ccc(OC(F)(F)F)cc1)c1cncnc1 (stereo not given)
inactive: [1] 0.853 | [2] 1 | [3] 0.938 | [4] 0.991 | [5] 1.22 | [6] 0.939 | [7] 0.972 | [8] 1.03 | [9] 0.985 | [10] 1.03

CCOC(=O)CSc1nc(C(C)(C)C)nn1C(=O)N(C)C
inactive: [1] 1.03 | [2] 0.951 | [3] 0.96 | [4] 0.94 | [5] 0.815 | [6] 0.978 | [7] 0.989 | [8] 0.96 | [9] 1.01 | [10] 0.931

CN(C)C(=O)c1cccnc1S(N)(=O)=O
inactive: [1] 1.05 | [2] 1.01 | [3] 1.04 | [4] 1.03 | [5] 1.01 | [6] 0.988 | [7] 1.04 | [8] 1.02 | [9] 1.05 | [10] 1.01

CN(C)C(=O)NC1CCCCCCC1
inactive: [1] 0.984 | [2] 1.01 | [3] 1.01 | [4] 0.996 | [5] 1.09 | [6] 0.99 | [7] 0.972 | [8] 1.01 | [9] 1.03 | [10] 1.01

COc1cc(OC)c(Cl)cc1N
inactive: [1] 0.954 | [2] 0.994 | [3] 0.995 | [4] 1.02 | [5] 1.09 | [6] 1.01 | [7] 1.01 | [8] 0.912 | [9] 1.01 | [10] 1.03

COC(=O)c1ccc(C(F)(F)F)nc1S(=O)(=O)[N-]C(=O)Nc1nc(OC)cc(OC)n1.[Na+]
inactive: [1] 0.963 | [2] 1.01 | [3] 0.997 | [4] 1.01 | [5] 0.908 | [6] 0.993 | [7] 0.978 | [8] 0.938 | [9] 1.05 | [10] 1.03

CCS(=O)(=O)c1nnc(N(C)C(=O)NC)s1
inactive: [1] 0.883 | [2] 1.02 | [3] 0.977 | [4] 1.01 | [5] 1.03 | [6] 1.01 | [7] 0.995 | [8] 0.995 | [9] 0.974 | [10] 1.06

CCSC(=O)COc1ccc(Cl)cc1C
active: [6] 0.751
inactive: [1] 0.952 | [2] 0.977 | [3] 0.982 | [4] 0.905 | [5] 0.997 | [7] 1.03 | [8] 1.04 | [9] 1.04 | [10] 0.966

CCN(CC)c1nc(C)cc(=O)[nH]1
inactive: [1] 1.08 | [2] 0.974 | [3] 1.03 | [4] 1.02 | [5] 1.11 | [6] 0.996 | [7] 0.961 | [8] 1.02 | [9] 1.01 | [10] 1.01

Cc1ccc(C(C)NC(=O)[C@@H](NC(=O)OC(C)C)C(C)C)cc1 (stereo not given in full)
inactive: [1] 1.06 | [2] 0.975 | [3] 1.03 | [4] 1.01 | [5] 1.11 | [6] 0.984 | [7] 0.973 | [8] 0.97 | [9] 0.951 | [10] 0.986

CCCCCCCC/C=C\CCCCCCCC(N)=O
inactive: [1] 0.936 | [2] 0.999 | [3] 0.991 | [4] 0.977 | [5] 0.875 | [6] 0.982 | [7] 0.998 | [8] 0.849 | [9] 1.01 | [10] 0.857

Cc1cc(CC(C)CC(C)(C)C)n(O)c(=O)c1.NCCO (stereo not given)
inactive: [1] 1.22 | [2] 0.993 | [3] 0.982 | [4] 0.99 | [5] 0.932 | [6] 0.999 | [7] 1 | [8] 0.991 | [9] 0.977 | [10] 0.933

Cc1c(Br)c2ccc(F)cc2n1S(=O)(=O)c1ncn(S(=O)(=O)N(C)C)n1
inactive: [1] 0.998 | [2] 1.05 | [3] 1 | [4] 1.01 | [5] 0.997 | [6] 1 | [7] 0.993 | [8] 1.05 | [9] 1.07 | [10] 1.07

CCOCOc1ccc(C(=O)Nc2cccc(Cl)c2Cl)cc1
inactive: [1] 1.04 | [2] 0.855 | [3] 0.881 | [4] 0.972 | [5] 0.836 | [6] 0.884 | [7] 0.912 | [8] 0.907 | [9] 1.02 | [10] 0.956

CCNc1nc(N)nc(Cl)n1
inactive: [1] 0.954 | [2] 1.01 | [3] 1.02 | [4] 1.01 | [5] 1.12 | [6] 1.03 | [7] 1.02 | [8] 1 | [9] 1.03 | [10] 0.996

FC(F)(F)c1cccc(C(c2ccccc2)(c2ccccc2)n2cncn2)c1
active: [2] 0.02
inactive: [1] 0.852 | [3] 0.93 | [4] 0.92 | [5] 0.892 | [6] 0.869 | [7] 0.877 | [8] 0.948 | [9] 1.04 | [10] 0.924

Cc1cc(C2CC2)nc(Nc2ccc(O)cc2)n1
inactive: [1] 0.829 | [2] 0.999 | [3] 0.967 | [4] 0.994 | [5] 0.968 | [6] 0.943 | [7] 0.957 | [8] 1.04 | [9] 0.982 | [10] 0.975

CC(C)COC(=O)COc1cc(Cl)c(Cl)cc1Cl
inactive: [1] 0.952 | [2] 0.864 | [3] 0.993 | [4] 0.971 | [5] 1.15 | [6] 0.978 | [7] 1.01 | [8] 1.03 | [9] 1 | [10] 0.91
